Laboratory results from PubChem BioAssay (NCI).
Compounds without any hit were thinned out: in the full panel of roughly 79,000, 15% have a hit. Calls of active or inactive are those of the source. Rule as the data show it: active = growth inhibition above about 70%; inactive = the rest.

Tests used:
[1] = NCI Yeast Anticancer Drug Screen. Data for the wt1 strain (AID 149);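 also: 0% = growth of vehicle-treated wt1 cultures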; conditions: S. cerevisiae wt1 strain (SPY 50644) growth inhibition, stronger effect = higher value
In short: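 Readout: yeast growth inhibition, normalised to vehicle controls, in the wt1 strain exposed to test compounds.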

[2] = NCI Yeast Anticancer Drug Screen. Data for the rad50EPP+ strain (AID 151);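 also: 0% = growth of vehicle-treated control cultures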; conditions: S. cerevisiae rad50 mutant strain, stronger effect = higher value
In short: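 Vehicle-normalised growth inhibition; rad50EPP+ yeast strain, altered in DNA damage repair, compound-treated.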

[3] = NCI Yeast Anticancer Drug Screen. Data for the mgt1 strain (AID 153); conditions: S. cerevisiae mgt1 mutant growth inhibition, stronger effect = higher value
In short: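 Vehicle-normalized growth inhibition is determined in mgt1 yeast, a strain selected for a defined alteration in DNA repair or cell cycle control.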

[4] = NCI Yeast Anticancer Drug Screen. Data for the rad50 strain (AID 155);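 also: 0% = growth of vehicle-only cultures of the same strain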; conditions: S. cerevisiae rad50 strain growth inhibition, stronger effect = higher value
In short: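 Compounds were tested on a yeast strain with an engineered DNA damage repair alteration; the reported value is growth inhibition normalised to vehicle treatment.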

[5] = NCI Yeast Anticancer Drug Screen. Data for the mec2-1 strain (AID 157); conditions: S. cerevisiae mec2-1 strain, stronger effect = higher value
In short: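 Mutant yeast (mec2-1) grown with compound; growth inhibition relative to vehicle control reported.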

[6] = NCI Yeast Anticancer Drug Screen. Data for the sgs1 mgt1 strain (AID 161);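 also: 0% = growth of cultures given vehicle only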; conditions: S. cerevisiae sgs1 mgt1 strain, stronger effect = higher value
In short: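 Compounds are added to genetically altered yeast, and growth is compared with cultures given vehicle alone to give percent inhibition.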

[7] = NCI Yeast Anticancer Drug Screen. Data for the CLN2oe strain (AID 163);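 also: 0% = growth of vehicle-only control cultures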; conditions: S. cerevisiae CLN2oe strain, stronger effect = higher value
In short: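 Compounds are applied to yeast harbouring a defined cell-cycle control change; reduced growth compared with vehicle-treated controls gives the value.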

[8] = NCI Yeast Anticancer Drug Screen. Data for the cln2 rad14 strain (AID 165);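 also: 0% = growth equal to vehicle treated cultures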; conditions: S. cerevisiae cln2 rad14 strain, stronger effect = higher value
In short: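 Readout is yeast growth inhibition versus vehicle-treated controls, using a strain with cln2 and rad14 alterations exposed to compound.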

[9] = NCI Yeast Anticancer Drug Screen. Data for the bub3 strain (AID 167); conditions: S. cerevisiae bub3 mutant strain, stronger effect = higher value
In short: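 Growth of a checkpoint-deficient yeast mutant is measured after compound exposure. Values represent inhibition relative to vehicle.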

[10] = NCI Yeast Anticancer Drug Screen. Data for the wt2 strain (AID 169);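 also: 0% = growth of vehicle-treated yeast cultures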; conditions: S. cerevisiae wt2 strain growth inhibition, stronger effect = higher value
In short: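 Against vehicle-treated controls, the growth of yeast exposed to each compound was compared, and the inhibition was recorded.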

[11] = NCI Yeast Anticancer Drug Screen. Data for the sgs1 strain (AID 173);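 also: 0% = growth of vehicle-only control cultures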; conditions: S. cerevisiae sgs1 mutant, stronger effect = higher value
In short: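 Each compound was added to cultures of the altered yeast strain. Growth was recorded, and inhibition was derived by comparison with vehicle controls.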

[12] = NCI Yeast Anticancer Drug Screen. Data for the mlh1 rad18 strain (AID 175); conditions: S. cerevisiae mlh1 rad18 strain growth inhibition, stronger effect = higher value
In short: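 Genetically defined yeast (DNA repair-deficient) exposed to compounds; growth inhibition determined relative to vehicle.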

[13] = NCI Yeast Anticancer Drug Screen. Data for the rad18 strain (AID 177); conditions: S. cerevisiae rad18 mutant growth inhibition, stronger effect = higher value
In short: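 Vehicle-treated cultures served as the baseline for scoring compound-induced growth inhibition in DNA-repair-mutant yeast.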

[14] = NCI Yeast Anticancer Drug Screen. Data for the rad14 strain (AID 159);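 also: 0% = growth of vehicle-treated control cultures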; conditions: S. cerevisiae rad14 strain growth inhibition, stronger effect = higher value
In short: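 Compound-treated yeast with a defined DNA-repair lesion; growth inhibition normalised to vehicle-treated cultures.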

[15] = NCI Yeast Anticancer Drug Screen. Data for the mlh1 strain (AID 171);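 also: 0% = growth of vehicle-treated control cultures of the same strain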; conditions: S. cerevisiae mlh1 strain growth inhibition, stronger effect = higher value
In short: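 Measured: yeast growth. Reference: vehicle-treated controls. Organism: strain with a defined alteration affecting DNA damage repair or cell cycle control, treated with compound.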

[16] = at 5.0 µM (retest, dose inferred, filed as 0.5)
[17] = at 50.0 µM (retest, dose inferred, filed as 5.0)

Measured: growth inhibition

CN(N=O)C(=O)NNC(=O)N(C)N=O
inactive: [1]; at 1.2 µM 0% | [1]; at 3.7 µM 1% | [1]; at 11.0 µM 5% | [1]; at 33.0 µM 16% | [1]; at 100.0 µM 38% | [2]; at 1.2 µM 3% | [2]; at 3.7 µM 16% | [2]; at 11.0 µM 62% | [3]; at 1.2 µM 9% | [3]; at 3.7 µM 28% | [3]; at 11.0 µM 51% | [4]; at 1.2 µM 6% | [4]; at 3.7 µM 23% | [4]; [16] 21% | [4]; at 11.0 µM 56% | [5]; at 1.2 µM -2% | [5]; at 3.7 µM 3% | [5]; [16] 10% | [5]; at 11.0 µM 22% | [5]; at 33.0 µM 61% | [5]; at 50.0 µM 38.2% | [7]; at 1.2 µM -5% | [7]; at 3.7 µM -4% | [7]; at 11.0 µM -7% | [7]; at 33.0 µM 11% | [7]; at 100.0 µM 41% | [8]; [16] -32% | [8]; [17] 18% | [8]; at 50.0 µM 11.7% | [9]; at 1.2 µM -9% | [9]; at 3.7 µM 5% | [9]; [16] -11% | [9]; at 11.0 µM -6% | [9]; at 33.0 µM 15% | [9]; [17] 27% | [9]; at 50.0 µM 1.9% | [9]; at 100.0 µM 39% | [10]; at 1.2 µM -3% | [10]; at 3.7 µM -2% | [10]; at 11.0 µM 1% | [10]; at 33.0 µM 16% | [10]; at 100.0 µM 49% | [11]; at 1.2 µM 11% | [11]; at 3.7 µM 26% | [11]; at 11.0 µM 52% | [12]; [16] 6% | [12]; at 50.0 µM 67%
active: [2]; at 33.0 µM 93% | [2]; at 100.0 µM 95% | [3]; at 33.0 µM 88% | [3]; at 100.0 µM 96% | [4]; at 33.0 µM 92% | [4]; [17] 95% | [4]; at 50.0 µM 94.9% | [4]; at 100.0 µM 96% | [5]; [17] 85% | [5]; at 100.0 µM 96% | [6]; [16] 74% | [6]; [17] 96% | [6]; at 50.0 µM 91.6% | [11]; at 33.0 µM 81% | [11]; at 100.0 µM 91% | [12]; [17] 89% | [13]; at 1.2 µM 71% | [13]; at 3.7 µM 95% | [13]; at 11.0 µM 96% | [13]; at 33.0 µM 96% | [13]; at 100.0 µM 96%

CCC(=O)OC1CCn2c1nc1c2C(=O)C(C)=C(N2CC2)C1=O (stereo unspecified)
active: [4]; [17] 87% | [4]; at 100.0 µM 78% | [14]; at 100.0 µM 79% | [6]; at 50.0 µM 71.4% | [11]; at 100.0 µM 80% | [12]; [17] 73% | [13]; at 3.7 µM 75% | [13]; at 11.0 µM 87% | [13]; at 33.0 µM 90% | [13]; at 100.0 µM 91%
inactive: [1]; at 1.2 µM 4% | [1]; at 3.7 µM -7% | [1]; at 11.0 µM -11% | [1]; at 33.0 µM -8% | [1]; at 100.0 µM 2% | [2]; at 1.2 µM 12% | [2]; at 3.7 µM 1% | [2]; at 11.0 µM -9% | [2]; at 33.0 µM 7% | [2]; at 100.0 µM 25% | [3]; at 1.2 µM 7% | [3]; at 3.7 µM -7% | [3]; at 11.0 µM -1% | [3]; at 33.0 µM 6% | [3]; at 100.0 µM 16% | [4]; at 1.2 µM 18% | [4]; at 3.7 µM -3% | [4]; [16] 48% | [4]; at 11.0 µM 18% | [4]; at 33.0 µM 34% | [4]; at 50.0 µM 55.8% | [14]; at 1.2 µM 8% | [14]; at 3.7 µM 7% | [14]; at 11.0 µM 14% | [14]; at 33.0 µM 38% | [6]; [16] 20% | [6]; [17] 66% | [7]; at 1.2 µM -41% | [7]; at 3.7 µM -44% | [7]; at 11.0 µM -43% | [7]; at 33.0 µM -39% | [7]; at 100.0 µM -19% | [8]; [16] 14% | [8]; [17] 54% | [8]; at 50.0 µM 57.6% | [9]; at 1.2 µM 9% | [9]; at 3.7 µM -3% | [9]; [16] -24% | [9]; at 11.0 µM -9% | [9]; at 33.0 µM -14% | [9]; [17] -11% | [9]; at 50.0 µM -7.05% | [9]; at 100.0 µM 13% | [15]; at 1.2 µM 5% | [15]; at 3.7 µM 24% | [15]; at 11.0 µM -11% | [15]; at 33.0 µM -10% | [15]; at 100.0 µM 24% | [11]; at 1.2 µM 14% | [11]; at 3.7 µM 30% | [11]; at 11.0 µM 37% | [11]; at 33.0 µM 55% | [12]; [16] 45% | [12]; at 50.0 µM 69% | [13]; at 1.2 µM 60%

CO[C@H](/C(C)=C/C=C/C(C)=C/c1coc(C)n1)[C@H](C)[C@H]1C[C@@H](O)[C@@]2(C)O[C@H]2/C=C/[C@@H](C)[C@@H]2C[C@@H](CC(=O)O2)C[C@H]2O[C@@H]2C(=O)O1
active: [1]; at 100.0 µM 93% | [3]; at 100.0 µM 94% | [4]; [17] 89% | [4]; at 100.0 µM 93% | [5]; [17] 93% | [5]; at 100.0 µM 93% | [14]; at 100.0 µM 91% | [6]; [17] 91% | [7]; at 100.0 µM 88% | [9]; at 33.0 µM 89% | [9]; [17] 95% | [9]; at 50.0 µM 83.3% | [9]; at 100.0 µM 96% | [10]; at 33.0 µM 81% | [10]; at 100.0 µM 92% | [15]; at 100.0 µM 94% | [11]; at 100.0 µM 91% | [12]; [17] 89% | [13]; at 100.0 µM 92%
inactive: [1]; at 1.2 µM 7% | [1]; at 3.7 µM -2% | [1]; at 11.0 µM 2% | [1]; at 33.0 µM 15% | [2]; at 1.2 µM -17% | [2]; at 3.7 µM -9% | [2]; at 11.0 µM -21% | [2]; at 33.0 µM -8% | [2]; at 100.0 µM -23% | [3]; at 1.2 µM -4% | [3]; at 3.7 µM -14% | [3]; at 11.0 µM -6% | [3]; at 33.0 µM 24% | [4]; at 1.2 µM -6% | [4]; at 3.7 µM -15% | [4]; [16] -9% | [4]; at 11.0 µM -26% | [4]; at 33.0 µM 4% | [4]; at 50.0 µM 39.1% | [5]; at 1.2 µM -9% | [5]; at 3.7 µM -5% | [5]; [16] -9% | [5]; at 11.0 µM -16% | [5]; at 33.0 µM 16% | [5]; at 50.0 µM 49.2% | [14]; at 1.2 µM -28% | [14]; at 3.7 µM -17% | [14]; at 11.0 µM -8% | [14]; at 33.0 µM -8% | [6]; [16] 15% | [6]; at 50.0 µM 20.6% | [7]; at 1.2 µM -24% | [7]; at 3.7 µM -17% | [7]; at 11.0 µM -13% | [7]; at 33.0 µM 1% | [8]; [16] 8% | [8]; [17] 54% | [8]; at 50.0 µM 19.4% | [9]; at 1.2 µM -19% | [9]; at 3.7 µM -10% | [9]; [16] 37% | [9]; at 11.0 µM 9% | [10]; at 1.2 µM -12% | [10]; at 3.7 µM -4% | [10]; at 11.0 µM -6% | [15]; at 1.2 µM 10% | [15]; at 3.7 µM 7% | [15]; at 11.0 µM 11% | [15]; at 33.0 µM 44% | [11]; at 1.2 µM 1% | [11]; at 3.7 µM 2% | [11]; at 11.0 µM -6% | [11]; at 33.0 µM 8% | [12]; [16] -9% | [12]; at 50.0 µM 33.4% | [13]; at 1.2 µM 0% | [13]; at 3.7 µM -12% | [13]; at 11.0 µM -14% | [13]; at 33.0 µM 6%
